# Reference: PubChem BioAssay (NCI)
# The panel holds about 79,000 compounds, 15% with a hit somewhere; the sample as a whole holds those more often. Values without a mark were called inactive. No stated cut-off is given here; in the data, active means growth inhibition above about 70%; inactive means the rest.
# Test: NCI Yeast Anticancer Drug Screen. Data for the cln2 rad14 strain (AID 165);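 further: 0% = growth equal to vehicle treated cultures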
# Settings: S. cerevisiae cln2 rad14 strain, at 50.0 µM, stronger effect = higher value
# How it was run: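 Readout is yeast growth inhibition versus vehicle-treated controls, using a strain with cln2 and rad14 alterations exposed to compound.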
row,Compound,growth inhibition [%]
1,COc1nc2ccccc2s1,10.9
2,CCCCCCCCCCCCCCCCCCSC(=N)N,-116
3,CCC(=O)Oc1c(C)cc(O)c2ccccc12,52.9
4,C=CC(C)(C)n1cc(C2=C(O)C(=O)C(c3cn(C(C)(C)C=C)c4ccccc34)=C(O)C2=O)c2ccccc21,4.7
5,COC1OC(COC(C)=O)C(OC(C)=O)C(OC(C)=O)C1OC(C)=O (configuration not stated),-28.6
6,Nc1ncc([N+](=O)[O-])cn1,-13.8
7,CC(=O)c1cccc(NS(=O)(=O)c2ccc(C)cc2)c1,-36.7
8,COc1ccc(C(=O)C(=O)c2ccccc2)cc1,1.85
9,CN(C)CCOC(=O)Nc1ccc(Cc2ccc(NC(=O)OCCN(C)C)cc2)cc1,8.25
10,O=S(=O)(OCCOS(=O)(=O)c1ccccc1)c1ccccc1,-27.9
11,CCOC(=O)C(=O)CC(=O)c1ccccc1,-26.4
12,O=[N+]([O-])c1c(O)c(CNCCCO)cc(CNCCCO)c1O,19.6
13,O=C(Nc1ccccc1)c1ccco1,-0.6
14,C[n+]1cc2cc3c(cc2c2ccccc21)OCO3,13.1
15,Cc1ccc([N+](=O)[O-])c(C)n1,27.1
16,O=C(CCl)Nc1ccccc1SCc1cc(Cl)cc2c1OCOC2,22.9
17,CCOC(=O)c1ccc(NC(C)=O)o1,-23.1
18,COc1cc(OC)c2cc(C(=O)c3ccc(C#N)cc3)c(=O)oc2c1,31

row,Compound,growth inhibition [%]
1,CCN1CCCC(N2c3ccccc3Sc3ccccc32)C1 (configuration not stated),-58.8
2,Cc1cc(NC(=O)c2ccccc2)c(Cl)cc1N,-13.4
3,CCC1CCC(C)NC1 (configuration not stated),23.6
4,CSc1cnc2ccccc2n1,13.1
5,CC(O)C(F)(F)C(F)(F)C(F)(F)F (configuration not stated),-2.1
6,C=CC1=NC(C)(C)CC(C)O1 (configuration not stated),25.4
7,Cn1/c(=N\N=C\c2ccccc2OCCO)sc2ccccc21,9.7
8,CN(C)c1ccc2c(N(C)C)cc(N(C)C)nc2c1,20.4
9,NC(CO)(CO)c1ccccc1,20
10,O=C(c1ccccc1)c1ccc(-c2ccc(O)cc2)cc1,-44.3
11,Oc1cc(O)c2c(c1)O[C@H](c1ccc(O)c(O)c1)[C@@H](O)C2,1.35
12,NNc1ncccn1,-3.35
13,O=CNCCc1ccccc1,5
14,CCOC(=O)C1(N)CCCCC1,-9.85
15,O=S1(=O)c2ccccc2Oc2ccccc21,16.6
16,Cc1ccc(C)c2c1CCC2=O,-19.2
17,Cc1c(Cl)cccc1N=C=S,11.5
18,NC(CSSCC(N)C(=O)O)C(=O)O (configuration not stated),4

# Test: NCI Yeast Anticancer Drug Screen. Data for the bub3 strain (AID 167)
# Settings: S. cerevisiae bub3 mutant strain, at 50.0 µM, stronger effect = higher value
# How it was run: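 Part of a panel of yeast mutants defective in DNA damage repair or cell cycle regulation. Each strain is grown with compound, and inhibition is calculated relative to solvent-treated cultures.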
row,Compound,growth inhibition [%]
1,COc1nc2ccccc2s1,1.5
2,CCCCCCCCCCCCCCCCCCSC(=N)N,29.3
3,CCC(=O)Oc1c(C)cc(O)c2ccccc12,35.2
4,C=CC(C)(C)n1cc(C2=C(O)C(=O)C(c3cn(C(C)(C)C=C)c4ccccc34)=C(O)C2=O)c2ccccc21,-18.8
5,COC1OC(COC(C)=O)C(OC(C)=O)C(OC(C)=O)C1OC(C)=O (configuration not stated),2.05
6,Nc1ncc([N+](=O)[O-])cn1,5.6
7,CC(=O)c1cccc(NS(=O)(=O)c2ccc(C)cc2)c1,-7.9
8,COc1ccc(C(=O)C(=O)c2ccccc2)cc1,11.1
9,CN(C)CCOC(=O)Nc1ccc(Cc2ccc(NC(=O)OCCN(C)C)cc2)cc1,8.7
10,O=S(=O)(OCCOS(=O)(=O)c1ccccc1)c1ccccc1,-9.1
11,CCOC(=O)C(=O)CC(=O)c1ccccc1,8.55
12,c1ccc(Nc2ccccn2)nc1,3.8
13,O=C(Nc1ccccc1)c1ccco1,-1.55
14,C[n+]1cc2cc3c(cc2c2ccccc21)OCO3,26.9
15,COc1ccc(C)cc1NC(=O)SC(C)C,18.4
16,Cc1ccc([N+](=O)[O-])c(C)n1,-4.4
17,O=C(CCl)Nc1ccccc1SCc1cc(Cl)cc2c1OCOC2,13.6
18,CCOC(=O)c1ccc(NC(C)=O)o1,-5.35

row,Compound,growth inhibition [%]
1,COc1cc(OC)c2cc(C(=O)c3ccc(C#N)cc3)c(=O)oc2c1,35.1
2,CCN1CCCC(N2c3ccccc3Sc3ccccc32)C1 (configuration not stated),8.5
3,Cc1cc(NC(=O)c2ccccc2)c(Cl)cc1N,-21
4,CCC1CCC(C)NC1 (configuration not stated),-7.05
5,CSc1cnc2ccccc2n1,-0.85
6,CC(O)C(F)(F)C(F)(F)C(F)(F)F (configuration not stated),-2.7
7,C=CC1=NC(C)(C)CC(C)O1 (configuration not stated),11.5
8,CN(C)c1ccc2c(N(C)C)cc(N(C)C)nc2c1,2.95
9,NC(CO)(CO)c1ccccc1,17.5
10,O=C(c1ccccc1)c1ccc(-c2ccc(O)cc2)cc1,57.1
11,Oc1cc(O)c2c(c1)O[C@H](c1ccc(O)c(O)c1)[C@@H](O)C2,-6.45
12,NNc1ncccn1,-10
13,O=CNCCc1ccccc1,6.3
14,CCOC(=O)C1(N)CCCCC1,13
15,O=S1(=O)c2ccccc2Oc2ccccc21,3.4
16,Cc1ccc(C)c2c1CCC2=O,3.85
17,Cc1c(Cl)cccc1N=C=S,-0.95
18,NC(CSSCC(N)C(=O)O)C(=O)O (configuration not stated),-20.9
